Laboratory results from PubChem BioAssay (NCATS).
Inconclusive results are not listed. Active and inactive are the calls of the source. Calls come from the whole dose curve; as a rule, active = well fitted curve in the direction sought with a large enough effect; inconclusive = small, poorly fitted or top-dose-only effect, or another doubt; inactive = no such curve, though single readings can be large; an effect the other way counts as inactive or inconclusive.

How the values were obtained:
[1] = Quantitative High-Throughput drug screen in 47 multiple myeloma cell lines against the NCATS MIPE library collection: AMO1_DSMZ cell viability assay (AID 1918927; note: nearly all actives have a fitted effect of over 30% in size; note: potency is the fitted concentration of half-maximal effect)
Procedure, shortened: (§1)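 Inhibition of cell viability is measured here. Each line was plated at 500 cells per well, treated with MIPE 4.0 drugs, kept 48 hours at 37C, then assayed for ATP content by CellTiter-Glo luminescence.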

[2] = Quantitative High-Throughput drug screen in 47 multiple myeloma cell lines against the NCATS MIPE library collection: ARP1_JJKsccF8 cell viability assay (AID 1918928; note: nearly all actives have a fitted effect of over 40% in size; note: potency is the fitted concentration of half-maximal effect)
Procedure, shortened: (§2)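 Cell viability inhibition in this qHTS is measured via ATP content (CellTiter-Glo) after 48 h drug exposure at 37 °C. Wells hold 500 cells; DMSO-treated wells define 100% and medium-only wells 0%.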

[3] = Quantitative High-Throughput drug screen in 47 multiple myeloma cell lines against the NCATS MIPE library collection: ARD_JJKsccE7 cell viability assay (AID 1918929)
Procedure, shortened: as §1

[4] = Quantitative High-Throughput drug screen in 47 multiple myeloma cell lines against the NCATS MIPE library collection: KMM1_JCRB cell viability assay (AID 1918960); note: nearly all actives have a fitted effect of over 30% in size; note: potency is the fitted concentration of half-maximal effect
Procedure, shortened: as §2

[5] = Quantitative High-Throughput drug screen in 47 multiple myeloma cell lines against the NCATS MIPE library collection: JIM3_ECACC cell viability assay (AID 1918963; note: nearly all actives have a fitted effect of over 35% in size; note: potency is the fitted concentration of half-maximal effect)
Procedure, shortened: (§3)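 Myeloma cells (500 per well) were exposed to MIPE 4.0 compounds by pin transfer and incubated 48 hours at 37C, 5% CO2. Viability was read as ATP by CellTiter-Glo luminescence, normalised to DMSO (100%) and media-only (0%) wells.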

[6] = Quantitative High-Throughput drug screen in 47 multiple myeloma cell lines against the NCATS MIPE library collection: INA6_PLB cell viability assay (AID 1918965; note: nearly all actives have a fitted effect of over 55% in size; note: potency is the fitted concentration of half-maximal effect)
Procedure, shortened: (§4)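 CellTiter-Glo ATP luminescence gave viability after 48 h compound treatment at 37C of 500 multiple myeloma cells per well. Normalisation used DMSO-only wells as 100% and media-only wells as 0% viability; primary qHTS of approved and investigational drugs.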

[7] = Quantitative High-Throughput drug screen in 47 multiple myeloma cell lines against the NCATS MIPE library collection: JJN3_DSMZ cell viability assay (AID 1918966; note: nearly all actives have a fitted effect of over 50% in size; note: potency is the fitted concentration of half-maximal effect)
Procedure, shortened: as §1

[8] = Quantitative High-Throughput drug screen in 47 multiple myeloma cell lines against the NCATS MIPE library collection: H1112_PLB cell viability assay (AID 1918967; note: nearly all actives have a fitted effect of over 30% in size; note: potency is the fitted concentration of half-maximal effect)
Procedure, shortened: as §1

[9] = Quantitative High-Throughput drug screen in 47 multiple myeloma cell lines against the NCATS MIPE library collection: KMS27_JCRB cell viability assay (AID 1918970); note: nearly all actives have a fitted effect of over 30% in size; note: potency is the fitted concentration of half-maximal effect
Procedure, shortened: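 CellTiter-Glo luminescence after 48 h drug exposure at 37 °C; 500 cells/well, 1536-well format, pin-tool compound addition; DMSO = 100%, media-only = 0% viability.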

[10] = Quantitative High-Throughput drug screen in 47 multiple myeloma cell lines against the NCATS MIPE library collection: KMS12BM_JCRB cell viability assay (AID 1918971); note: nearly all actives have a fitted effect of over 35% in size; note: potency is the fitted concentration of half-maximal effect
Procedure, shortened: as §3

[11] = Quantitative High-Throughput drug screen in 47 multiple myeloma cell lines against the NCATS MIPE library collection: KMS12PE_JCRB cell viability assay (AID 1918972); note: nearly all actives have a fitted effect of over 30% in size; note: potency is the fitted concentration of half-maximal effect
Procedure, shortened: as §4

[12] = Quantitative High-Throughput drug screen in 47 multiple myeloma cell lines against the NCATS MIPE library collection: KMS21BM_JCRB cell viability assay (AID 1918974); settings: ATP luminescence, 48 h; viability: at 45.8 µM (top of the series) unless noted; note: potency is the fitted concentration of half-maximal effect
Procedure, shortened: as §1

[13] = Quantitative High-Throughput drug screen in 47 multiple myeloma cell lines against the NCATS MIPE library collection: KMS26_JCRB cell viability assay (AID 1918975); note: nearly all actives have a fitted effect of over 45% in size; note: potency is the fitted concentration of half-maximal effect
Procedure, shortened: as §3

[14] = Quantitative High-Throughput drug screen in 47 multiple myeloma cell lines against the NCATS MIPE library collection: Karpas620_DSMZ cell viability assay (AID 1918959); note: nearly all actives have a fitted effect of over 30% in size; note: potency is the fitted concentration of half-maximal effect
Procedure, shortened: as §3

[15] = Quantitative High-Throughput drug screen in 47 multiple myeloma cell lines against the NCATS MIPE library collection: JIM1_ECACC cell viability assay (AID 1918964; note: potency is the fitted concentration of half-maximal effect)
Procedure, shortened: as §1

[16] = Quantitative High-Throughput drug screen in 47 multiple myeloma cell lines against the NCATS MIPE library collection: Karpas25_ECACC cell viability assay (AID 1918968; note: nearly all actives have a fitted effect of over 35% in size; note: potency is the fitted concentration of half-maximal effect)
Procedure, shortened: as §1

[17] = Quantitative High-Throughput drug screen in 47 multiple myeloma cell lines against the NCATS MIPE library collection: KMS20_JCRB cell viability assay (AID 1918973); note: nearly all actives have a fitted effect of over 45% in size; note: potency is the fitted concentration of half-maximal effect
Procedure, shortened: as §1

[18] = Quantitative High-Throughput drug screen in 47 multiple myeloma cell lines against the NCATS MIPE library collection: Karpas417_ECACC cell viability assay (AID 1918961); settings: Karpas417 myeloma viability, CellTiter-Glo ATP luminescence, 48 h; viability (% of DMSO): at 45.8 µM (top of the series); note: potency is the fitted concentration of half-maximal effect
Procedure, shortened: as §4

[19] = Quantitative High-Throughput drug screen in 47 multiple myeloma cell lines against the NCATS MIPE library collection: MMM1_PLB cell viability assay (AID 1918976); note: potency is the fitted concentration of half-maximal effect; nearly all actives have a fitted effect of over 35% in size
Procedure, shortened: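 ATP-based CellTiter-Glo luminescence after 48 h drug exposure (37 °C, 5% CO2) of 500 myeloma cells per well. DMSO-only wells set 100% viability, media-only wells 0%; MIPE 4.0 library added by pin tool.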

[20] = Quantitative High-Throughput drug screen in 47 multiple myeloma cell lines against the NCATS MIPE library collection: KHM11_PLB cell viability assay (AID 1918962); note: nearly all actives have a fitted effect of over 35% in size; note: potency is the fitted concentration of half-maximal effect
Procedure, shortened: as §3

O=C(Nc1c(Cl)cncc1Cl)c1ccc(OC(F)F)c(OCC2CC2)c1
inactive: Potency [1] | Potency [2] | Potency [3] | Potency [4] | Potency [5] | Potency [7] | Potency [8] | Potency [9] | Potency [10] | Potency [11] | Potency [12] | Potency [13]
active: Potency [6] 37.2 µM

COc1ccc(-c2nc(N3CCOCC3)c3sc(CN(C)c4ncc(C(=O)NO)cn4)cc3n2)cn1
active: Potency [1] 0.001 µM | Potency [14] 0.001 µM | Potency [4] 0.001 µM | Potency [15] 0.001 µM | Potency [7] 0.0019 µM | Potency [9] 0.001 µM | Potency [11] 0.001 µM
inactive: Potency [2] | Potency [16] | Potency [10] | Potency [17]

O=C1C(Cl)=C(NCCN2CCOCC2)C(=O)c2ncccc21
active: Potency [1] 2.96 µM | Potency [2] 4.69 µM | Potency [14] 1.48 µM | Potency [18] 3.32 µM | Potency [5] 8.33 µM | Potency [15] 2.96 µM | Potency [6] 2.96 µM | Potency [7] 3.72 µM | Potency [8] 11.8 µM | Potency [9] 2.64 µM | Potency [10] 2.96 µM | Potency [11] 3.32 µM | Potency [17] 4.69 µM | Potency [13] 6.62 µM | Potency [19] 2.96 µM

NC[C@@H]1O[C@@H](O[C@H]2[C@@H](O)[C@H](O[C@@H]3[C@@H](O)[C@@H](N)C[C@H](N)[C@H]3O[C@H]3O[C@H](CN)[C@@H](O)[C@@H](O)[C@H]3N)O[C@H]2CO)[C@H](N)[C@@H](O)[C@@H]1O
inactive: Potency [1] | Potency [2] | Potency [3] | Potency [5] | Potency [15] | Potency [6] | Potency [7] | Potency [8] | Potency [9] | Potency [11]

NC(CO)(CO)CCc1ccc(Sc2cccc(OCc3ccccc3)c2)cc1Cl
active: Potency [1] 20.9 µM | Potency [2] 23.5 µM | Potency [14] 16.6 µM | Potency [4] 18.7 µM | Potency [5] 13.2 µM | Potency [15] 16.6 µM | Potency [8] 16.6 µM | Potency [16] 7.43 µM | Potency [9] 11.8 µM | Potency [11] 9.35 µM | Potency [12] 13.2 µM | Potency [13] 18.7 µM | Potency [19] 23.5 µM

CO[C@H]1C=CC=C(C)C(=O)NC2=CC(=O)C(NCCN(C)C)=C(C[C@@H](C)C[C@H](OC)[C@@H](O)[C@@H](C)C=C(C)[C@@H]1OC(N)=O)C2=O
active: Potency [1] 0.0469 µM | Potency [2] 0.0118 µM | Potency [14] 0.296 µM | Potency [5] 0.0743 µM | Potency [15] 0.0209 µM | Potency [6] 0.0235 µM | Potency [7] 0.0296 µM | Potency [8] 3.32 µM | Potency [16] 0.059 µM | Potency [9] 0.0264 µM | Potency [10] 0.0469 µM | Potency [11] 0.0662 µM | Potency [17] 0.001 µM | Potency [13] 0.0332 µM

c1ccc2c(Cc3c[nH]c4ccccc34)c[nH]c2c1
active: Potency [1] 8.33 µM | Potency [2] 20.9 µM | Potency [5] 10.5 µM | Potency [6] 3.32 µM | Potency [7] 26.4 µM | Potency [8] 1.05 µM | Potency [9] 7.43 µM | Potency [10] 20.9 µM | Potency [11] 5.9 µM | Potency [17] 2.96 µM
inactive: Potency [3]

CCc1ccc(OCc2ccccc2C(=O)Nc2ccc3nc(C)cc(N)c3c2)cc1
active: Potency [1] 3.32 µM | Potency [2] 7.43 µM | Potency [14] 1.05 µM | Potency [4] 2.64 µM | Potency [18] 1.87 µM | Potency [20] 2.35 µM | Potency [5] 2.64 µM | Potency [15] 2.64 µM | Potency [6] 2.64 µM | Potency [7] 6.62 µM | Potency [8] 2.96 µM | Potency [16] 1.32 µM | Potency [9] 1.87 µM | Potency [10] 7.43 µM | Potency [11] 0.935 µM | Potency [17] 0.59 µM | Potency [13] 6.62 µM | Potency [19] 6.62 µM

CC[C@@]1(O)C[C@H](O[C@H]2C[C@H](N(C)C)[C@H](O[C@H]3C[C@H](O)[C@H](O[C@H]4CCC(=O)[C@H](C)O4)[C@H](C)O3)[C@H](C)O2)c2c(cc3c(c2O)C(=O)c2c(O)cccc2C3=O)[C@@H]1C(=O)OC
active: Potency [1] 0.833 µM | Potency [2] 1.05 µM | Potency [4] 5.9 µM | Potency [20] 0.132 µM | Potency [5] 0.332 µM | Potency [6] 0.0662 µM | Potency [7] 0.296 µM | Potency [8] 0.833 µM | Potency [10] 0.148 µM | Potency [17] 0.0743 µM | Potency [13] 0.743 µM | Potency [19] 0.296 µM
inactive: Potency [9]

CCOC(=O)O[C@]1(C(=O)OCCl)CC[C@@H]2[C@H]3CCC4=CC(=O)C=C[C@]4(C)[C@@H]3[C@@H](O)C[C@@]21C
inactive: Potency [1] | Potency [14] | Potency [20] | Potency [5] | Potency [8] | Potency [9] | Potency [11]
active: Potency [2] 0.0372 µM | viability (% of DMSO) [18] 78.2%

CC[C@H]1OC(=O)[C@H](C)[C@@H](O[C@H]2C[C@@](C)(OC)[C@@H](O)[C@H](C)O2)[C@H](C)[C@@H](O[C@@H]2O[C@H](C)C[C@H](N(C)C)[C@@H]2O)[C@](C)(O)C[C@@H](C)CN(C)[C@H](C)[C@@H](O)[C@]1(C)O
inactive: Potency [1] | Potency [2] | Potency [14] | Potency [5] | Potency [8] | Potency [16] | Potency [10] | Potency [11]

CCCCCCCCCCCC1=C(O)C(=O)C=C(O)C1=O
active: Potency [1] 3.32 µM | Potency [2] 11.8 µM | Potency [14] 0.264 µM | Potency [4] 2.96 µM | Potency [5] 4.69 µM | Potency [15] 0.59 µM | Potency [6] 2.64 µM | Potency [16] 2.96 µM | Potency [9] 0.187 µM | Potency [10] 23.5 µM | Potency [11] 1.18 µM
